Test results published in PubChem BioAssay AID1159580 (chemical genetic matrix, 2015).
“And” between values parts separate entries of the source, which are not always exact repeats. Identical values can stand only once. Hit rate of the full screen: of about 5,500 compounds, about 2,000 (36%) were called active. Another 18% or so got no clear call; they are omitted. Cut-off read from the data, not from the text of the source: active = normalized growth mostly below about 0.91 (no sharp cut-off); inconclusive = no clear call, values can overlap the other calls; inactive = mostly above about 0.92. The list shows a part of the results.

Assay: chemical genetic growth profiling, strain panel (AID 1159580);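 note: tested at 20 µM; growth read once vehicle control cultures reached saturation at 30 °C; 1 = growth at the plate median or of vehicle wells; lower values mean less growth of the strain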
Conditions: S. cerevisiae deletion strains, growth OD

Measured: normalized growth

CN(Cc1cnc2nc(N)nc(N)c2n1)c1ccc(C(=O)NC(CCC(=O)O)C(=O)O)cc1 (stereo unspecified)
0.946 (inactive) and 0.147 (active): locus YHR030C, strain SLT2, stronger effect = lower value
inactive: locus YAL021C, strain ccr4, stronger effect = lower value 0.958 | locus YAL026C, strain drs2, stronger effect = lower value 0.911 | locus YAL030W, strain snc1, stronger effect = lower value 0.945 | locus YAL040C, strain CLN3, stronger effect = lower value 1.09 | locus YBL061C, strain skt5, stronger effect = lower value 0.927 | locus YBR021W, strain FUR4, stronger effect = lower value 0.958 | locus YBR171W, strain sec66, stronger effect = lower value 0.94 | locus YBR229C, strain ROT2, stronger effect = lower value 0.987 | locus YBR231C, strain swc5, stronger effect = lower value 0.931 | locus YBR279W, strain paf1, stronger effect = lower value 0.962 | locus YCL029C, strain bik1, stronger effect = lower value 0.988 | locus YCL061C, strain MRC1 (second series), stronger effect = lower value 1.01 | locus YCL069W, strain vba3, stronger effect = lower value 0.948 | locus YCR088W, strain abp1, stronger effect = lower value 0.954 | locus YDL005C, strain med2, stronger effect = lower value 0.997 | locus YDL035C, strain GPR1, stronger effect = lower value 0.975 | locus YDL040C, strain nat1, stronger effect = lower value 0.959 | locus YDL074C, strain BRE1, stronger effect = lower value 0.963 | locus YDL101C, strain DUN1, stronger effect = lower value 0.997 | locus YDL134C, strain PPH21, stronger effect = lower value 1 | locus YDL192W, strain arf1, stronger effect = lower value 0.95 | locus YDR001C, strain nth1, stronger effect = lower value 0.933 | locus YDR069C, strain doa4, stronger effect = lower value 0.955 | locus YDR101C, strain arx1, stronger effect = lower value 0.994 | locus YDR137W, strain rgp1, stronger effect = lower value 0.907 | locus YDR150W, strain NUM1, stronger effect = lower value 0.974 and 0.986 | locus YDR159W, strain sac3, stronger effect = lower value 0.978 | locus YDR162C, strain NBP2, stronger effect = lower value 0.982 | locus YDR195W, strain ref2 1.01 | locus YDR297W, strain sur2, stronger effect = lower value 0.955 | locus YDR318W, strain mcm21, stronger effect = lower value 0.994 | locus YDR335W, strain msn5, stronger effect = lower value 0.97 | locus YDR388W, stronger effect = lower value 1 | locus YDR392W, strain spt3, stronger effect = lower value 0.951 | locus YDR502C, strain sam2, stronger effect = lower value 0.967 | locus YEL003W, strain gim4, stronger effect = lower value 0.967 | locus YEL061C, strain CIN8 (second series), stronger effect = lower value 0.944 | locus YEL061C, strain CIN8, stronger effect = lower value 0.962 | locus YER002W, strain NOP16, stronger effect = lower value 0.971 | locus YER015W, strain faa2, stronger effect = lower value 0.958 | locus YER016W, strain bim1, stronger effect = lower value 0.965 | locus YER110C, stronger effect = lower value 0.985 | locus YER111C, strain swi4, stronger effect = lower value 0.962 | locus YER155C, strain BEM2 (second series), stronger effect = lower value 0.892 | locus YER155C, strain BEM2, stronger effect = lower value 0.976 | locus YER167W, strain BCK2, stronger effect = lower value 0.958 | locus YFR010W, strain ubp6, stronger effect = lower value 0.942 | locus YGL086W, strain mad1, stronger effect = lower value 1 | locus YGL167C, strain pmr1, stronger effect = lower value 0.942 | locus YGL173C, strain kem1, stronger effect = lower value 0.96 | locus YGL227W, strain vid30, stronger effect = lower value 0.922 | locus YGL240W, strain doc1, stronger effect = lower value 0.967 | locus YGL248W, strain PDE1, stronger effect = lower value 0.994 | locus YGL253W, strain hxk2, stronger effect = lower value 0.934 | locus YGR135W, strain pre9, stronger effect = lower value 0.933 | locus YGR252W, strain gcn5, stronger effect = lower value 1.02 | locus YHR013C, strain ard1, stronger effect = lower value 0.938 | locus YHR027C, strain rpn1, stronger effect = lower value 0.945 | locus YHR079C, strain IRE1 (second series), stronger effect = lower value 0.988 | locus YHR094C, strain hxt1, stronger effect = lower value 1 | locus YHR129C, strain ARP1, stronger effect = lower value 0.982 | locus YHR200W, strain rpn10, stronger effect = lower value 0.959 | locus YIL066C, strain RNR3, stronger effect = lower value 1 | locus YIL073C, strain SPO22, stronger effect = lower value 0.95 | locus YIR030C, strain dcg1, stronger effect = lower value 0.975 | locus YJL095W, strain BCK1 (second series), stronger effect = lower value 0.964 | locus YJL129C, strain trk1, stronger effect = lower value 0.89 | locus YJL134W, strain LCB3, stronger effect = lower value 0.992 | locus YJL154C, strain vps35, stronger effect = lower value 0.96 | locus YJL164C, strain tpk1, stronger effect = lower value 0.96 | locus YJL166W, strain qcr8, stronger effect = lower value 0.94 | locus YJL168C, strain set2, stronger effect = lower value 1 | locus YJL187C, strain SWE1 (second series), stronger effect = lower value 0.99 | locus YJL187C, strain SWE1, stronger effect = lower value 0.953 | locus YJR043C, strain POL32, stronger effect = lower value 0.98
0.993 (inactive) and 0.152 (active): locus YJL095W, strain BCK1, stronger effect = lower value
active: locus YBR009C, strain hhf1, stronger effect = lower value 0.888 | locus YBR023C, strain chs3, stronger effect = lower value 0.911 | locus YCL011C, strain gbp2, stronger effect = lower value 0.857 | locus YCL016C, strain dcc1, stronger effect = lower value 0.867 | locus YCL061C, strain MRC1, stronger effect = lower value 0.891 | locus YDL185W, strain tfp1, stronger effect = lower value 0.141 | locus YDR334W, strain swr1, stronger effect = lower value 0.881 | locus YEL037C, strain rad23, stronger effect = lower value 0.902 | locus YGL078C, strain dbp3, stronger effect = lower value 0.32 | locus YHR079C, strain IRE1, stronger effect = lower value 0.188 | locus YHR142W, strain chs7, stronger effect = lower value 0.86 | locus YIL125W, strain kgd1, stronger effect = lower value 0.278 | locus YJL092W, strain hpr5, stronger effect = lower value 0.818 | locus YJL115W, strain asf1, stronger effect = lower value 0.845
